Molecules are shown by their SMILES. Several values for one entry are separate records, joined by “and”; a condition that tells them apart may be missing. Equal values may be shown once. Results filed as inconclusive are left out. Some compounds were tested as several samples or in several runs, with calls that do not always agree. Activity calls are given as the source filed them. The calls were made as follows: active = hit-call score of the fitted dose curve at least 0.9, where 1 is the maximum; inconclusive = response in the unintended direction; inactive = score below 0.9.

The assay in a line: TOX21_p53_BLA_p2_viability: Viability Assessment in the Tox21 HCT-116 p53 Agonism Beta-lactamase Assay, Phase 2 (AID 2283591).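 Also: compound exposure lasted 16 h at 37 °C; actives lower the ATP signal meaning cytotoxicity.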 From the text:
TOX21_p53_BLA_p2 is a cell-based, single-readout assay that uses HCT116, a human intestinal cell line, […] in a 1536-well plate.TOX21_p53_BLA_p2_viability is an assay readout measuring cellular ATP content and detected with CellTiter-Glo Luciferase-coupled ATP quantitation.TOX21_p53_BLA_p2_viability used a type of viability reporter where loss-of-signal activity can be used to understand changes in the cell viability. Furthermore, this assay endpoint can be referred to as a secondary readout, because this assay has produced multiple assay endpoints where this one serves a viability function. To generalize the intended target to other relatable targets, this assay endpoint is annotated to the cell cycle intended target family, where the subfamily is cytotoxicity.
Thawing Method: Place 14 mL of pre-warmed thaw medium into a 15 mL of conical tub. Remove the vial of cells to be thawed from liquid nitrogen and thaw rapidly by placing at 37C in a water bath with gentle agitation for 1-2 minutes. Decontaminate the vial by wiping with 70% ethanol before opening in a biological safety cabinet. Transfer the vial contents drop-wise into 14 mL of thaw medium in a sterile 15-mL conical tub. Centrifuge cells at 900 rpm for 4 minutes and resuspend in thaw medium. Transfer contents to the T75 tissue culture flask containing Thaw Medium and place flask in a humidified 37C/5% CO2 incubator. Switch to growth medium at first passage.Propagation Method: Aspirate medium, rinse once in DPBS, add 0.25% Trypsin/EDTA and swirl to coat the cell evenly. Add an equal volume of Growth Medium to inactivate Trypsin after 2-3 minutes incubation at 37C. Centrifuge cells at 900 rpm for 4 minutes and resuspend in growth medium. Cell should be passage or fed at least twice a week.Assay Protocol: Harvest cells from culture in growth medium and resuspend in assay medium. 2.2 Dispense 4000 cells/5 uL/well into 1536-well black/clear bottom plates using a Multidrop dispenser. After the cells were incubated at 37C for 5 hours, 23 nL of compounds dissolved in DMSO were transferred to the assay plate by a PinTool resulting in a 217-fold dilution. Incubate the plates for 16 hours at 37C, 5% CO2. Add 1 uL of 6X LiveBLAzer FRET B/G (CCF4-AM) Substrate Mixture to each well using a BioRAPTR dispenser and incubate the plates at room temperature for 2 hours. Measure fluorescence intensity at 460 and 530 nm emission and 405 nm excitation by an Envision detector. Data is expressed as the ratio of 460nm/530nm emissions. Add 4 uL of Cell-titer Glo to each well using BioRAPTR and incubate the plates at room temperature for […]. For cell viability readout that measures cytotoxicity, 4 ul/well of CellTiter-Glo reagent was added into the assay plates using a Flying Reagent Dispenser. After 30 min incubation at room temperature, the luminescence intensity in the plates was measured using a ViewLux plate reader.
For the molecule `COC(=O)c1c(Cl)c(Cl)c(C(=O)OC)c(Cl)c1Cl`, the call was inactive.
For `CC(C)=CCC/C(C)=C\CO`, the outcome was inactive.
The same measure, in the same setting: the value for `CC(=O)OC[C@H]1O[C@@](COC(C)=O)(O[C@H]2O[C@H](COC(C)=O)[C@@H](OC(C)=O)[C@H](OC(C)=O)[C@H]2OC(C)=O)[C@@H](OC(C)=O)[C@@H]1OC(C)=O` was “inactive”; that for `O=C(O)c1cc(N=Nc2ccc(S(=O)(=O)Nc3ccccn3)cc2)ccc1O` was “inactive”; that for `COc1ccc(-n2nc(C(F)F)cc2-c2ccc(S(C)=O)cc2)cc1` (stereo not given) was “inactive”.
The same measure, in the same setting: in the case of `Cc1ccc(N)cc1O` it was “inactive”.
In the case of `CC(C)c1cccc(C(C)C)c1N1C(=O)c2ccc(O)cc2C1=O`, the concentration at half-maximal activity (AC50) (usually the midpoint of the concentration-response curve, whichever way the signal moves) was 66.7 µM (active).
Turning to `CC(C)=CCC/C(C)=C/CO`, the call was inactive.
Same read-out and setting: the value for `CCCCCCCCO` was “inactive”.
For `Nc1ccc(Nc2ccccc2)cc1`, the molecule was called inactive.
On the same count and under the same terms, the value for `C1N2CN3CN1CN(C2)C3` was “inactive”; that for `CC(C)(O)c1coc(S(=O)(=O)NC(=O)Nc2c3c(cc4c2CCC4)CCC3)c1` was “inactive”.
As to `CNS(=O)(=O)c1cc(C(=O)N2CCC(CCN3C4CCC3CC(n3c(C)nc5ccccc53)C4)(c3cccc(F)c3)CC2)c(Cl)cc1F` (stereo not given), the concentration at half-maximal activity (AC50) was 26.9 µM (active).
For `CC(O)CN(CCN(CC(C)O)CC(C)O)CC(C)O` (stereo not given), the outcome was inactive.
Still for that read-out and setting: the value for `CC(=O)c1ccc2c(c1)[C@H](NC(=O)c1ccc(F)cc1)[C@@H](O)C(C)(C)O2` was “inactive”; that for `O=C1CCCCCN1` was “inactive”; that for `CC(C)CCCCCCOC(=O)c1ccc(C(=O)OCCCCCCC(C)C)c(C(=O)OCCCCCCC(C)C)c1` was “inactive”.
As for `CC[C@H](C)C(=O)O[C@H]1C[C@@H](C)C=C2C=C[C@H](C)[C@H](CC[C@@H]3C[C@@H](O)CC(=O)O3)[C@H]21`, the molecule was classed as inactive and the AC50 was 44.6 µM (active).
Turning to `CC[C@H]1OC(=O)[C@H](C)[C@@H](O[C@H]2C[C@@](C)(OC)[C@@H](O)[C@H](C)O2)[C@H](C)[C@@H](O[C@@H]2O[C@H](C)C[C@H](N(C)C)[C@H]2O)[C@](C)(O)C[C@@H](C)C(=O)[C@H](C)[C@@H](O)[C@]1(C)O`, the result was inactive.
In the case of `CCN(C(=O)c1cc(C)cc(OC[C@H](C)Nc2ccncc2)c1)C(C)C`, the outcome was inactive.
On the same count and under the same terms, the value for `CCC(C)(C)C(=O)O[C@H]1C[C@@H](C)C=C2C=C[C@H](C)[C@H](CC[C@@H]3C[C@@H](O)CC(=O)O3)[C@H]21` was “inactive”.
The same measure, in the same setting: the value for `C1=CCCC=CCCC=CCC1` was “inactive”; that for `CC(C)CCO` was “inactive”; that for `Clc1nc(Cl)c(Cl)c(Cl)c1Cl` was “inactive”.
The same measure, in the same setting: the value for `CN(C)c1ccc(Cc2ccc(N(C)C)cc2)cc1` was “inactive”; that for `CN(C)c1ccc(N=NS(=O)(=O)O)cc1` was “inactive”; that for `Cn1c(=O)cc(Oc2ccc(F)cc2F)c2cnc(NCC(C)(C)O)nc21` was “inactive”.
On to `CC[C@H]1CC[C@H](NCc2cc3c(cc2OC)[C@H]2C[C@H]2C(=O)N3C)[C@H](c2ccccc2)N1`, for which the molecule was called inactive.
Same read-out and setting: the value for `Nc1nc2ncc(CNc3ccc(C(=O)N[C@@H](CCC(=O)O)C(=O)O)cc3)nc2c(=O)[nH]1` was “inactive”; that for `COC(=O)CC(=O)OC` was “inactive”.
On the same count and under the same terms, the value for `Cc1[nH]cnc1C[C@H]1CCc2c(C)c3ccccc3n2C1=O` was “inactive”.
On to `O=C(CCCCCCCCc1cccnc1)N1CCC(C=C(c2ccccc2)c2ccccc2)CC1`, for which the concentration at half-maximal activity (AC50) was 10 µM (active).
As for `O=C(O)c1cccc(N(Cc2cccnc2)c2ccc(OC(F)F)c(OC(F)F)c2)c1`, the molecule was called inactive.
`COc1cccc(-c2ccc(/C=C\CN3CCCCCC3)cc2Cl)c1`: the AC50 was 57.8 µM (active).
For the molecule `O=C1OC(=O)C2C3C=CC(C3)C12` (stereo not given), the result was inactive.
The same measure, in the same setting: the value for `O=C(O)CC(O)C(=O)O` (stereo not given) was “inactive”; that for `CCNc1ccccc1` was “inactive”.
On to `O=C(OC[C@H]1O[C@@H](OC(=O)c2cc(O)c(O)c(OC(=O)c3cc(O)c(O)c(O)c3)c2)[C@H](OC(=O)c2cc(O)c(O)c(OC(=O)c3cc(O)c(O)c(O)c3)c2)[C@@H](OC(=O)c2cc(O)c(O)c(OC(=O)c3cc(O)c(O)c(O)c3)c2)[C@@H]1OC(=O)c1cc(O)c(O)c(OC(=O)c2cc(O)c(O)c(O)c2)c1)c1cc(O)c(O)c(OC(=O)c2cc(O)c(O)c(O)c2)c1`, for which the half-maximal activity concentration (AC50) was 17.2 µM (active) and 5.28 µM (active).
For the molecule `O=C1CCC(N2C(=O)c3ccccc3C2=O)C(=O)N1` (stereo not given), the result was inactive.

The values above are taken from PubChem BioAssay (EPA / NIEHS).
